Records with an inconclusive call do not appear. Where a structure was tested more than once in an assay, its records may differ in their call. Calls of active or inactive are those of the source. How the source made its calls, unless noted: active means hit-call score of the fitted dose curve at least 0.9, where 1 is the maximum; inconclusive means response in the unintended direction; inactive means score below 0.9.

Chain of Small conductance calcium-activated potassium channel protein 1 (Rattus norvegicus) (P70606 whole entry, looked up): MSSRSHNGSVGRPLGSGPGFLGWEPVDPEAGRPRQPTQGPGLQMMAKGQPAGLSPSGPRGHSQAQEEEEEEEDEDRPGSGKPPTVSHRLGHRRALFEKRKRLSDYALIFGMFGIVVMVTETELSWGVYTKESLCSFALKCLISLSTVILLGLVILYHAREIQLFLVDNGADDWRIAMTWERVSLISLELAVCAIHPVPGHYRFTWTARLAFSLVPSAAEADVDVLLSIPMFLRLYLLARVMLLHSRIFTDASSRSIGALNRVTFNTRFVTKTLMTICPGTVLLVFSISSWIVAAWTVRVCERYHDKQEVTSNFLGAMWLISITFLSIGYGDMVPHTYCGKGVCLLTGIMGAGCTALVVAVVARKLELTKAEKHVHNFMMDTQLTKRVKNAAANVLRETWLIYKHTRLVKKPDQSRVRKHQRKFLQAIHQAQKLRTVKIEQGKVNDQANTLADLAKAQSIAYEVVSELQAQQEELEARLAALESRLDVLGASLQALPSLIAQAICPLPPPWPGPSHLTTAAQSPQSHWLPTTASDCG
Chain of Glutamate receptor ionotropic, kainate 1 (Rattus norvegicus) (P22756 whole entry, looked up): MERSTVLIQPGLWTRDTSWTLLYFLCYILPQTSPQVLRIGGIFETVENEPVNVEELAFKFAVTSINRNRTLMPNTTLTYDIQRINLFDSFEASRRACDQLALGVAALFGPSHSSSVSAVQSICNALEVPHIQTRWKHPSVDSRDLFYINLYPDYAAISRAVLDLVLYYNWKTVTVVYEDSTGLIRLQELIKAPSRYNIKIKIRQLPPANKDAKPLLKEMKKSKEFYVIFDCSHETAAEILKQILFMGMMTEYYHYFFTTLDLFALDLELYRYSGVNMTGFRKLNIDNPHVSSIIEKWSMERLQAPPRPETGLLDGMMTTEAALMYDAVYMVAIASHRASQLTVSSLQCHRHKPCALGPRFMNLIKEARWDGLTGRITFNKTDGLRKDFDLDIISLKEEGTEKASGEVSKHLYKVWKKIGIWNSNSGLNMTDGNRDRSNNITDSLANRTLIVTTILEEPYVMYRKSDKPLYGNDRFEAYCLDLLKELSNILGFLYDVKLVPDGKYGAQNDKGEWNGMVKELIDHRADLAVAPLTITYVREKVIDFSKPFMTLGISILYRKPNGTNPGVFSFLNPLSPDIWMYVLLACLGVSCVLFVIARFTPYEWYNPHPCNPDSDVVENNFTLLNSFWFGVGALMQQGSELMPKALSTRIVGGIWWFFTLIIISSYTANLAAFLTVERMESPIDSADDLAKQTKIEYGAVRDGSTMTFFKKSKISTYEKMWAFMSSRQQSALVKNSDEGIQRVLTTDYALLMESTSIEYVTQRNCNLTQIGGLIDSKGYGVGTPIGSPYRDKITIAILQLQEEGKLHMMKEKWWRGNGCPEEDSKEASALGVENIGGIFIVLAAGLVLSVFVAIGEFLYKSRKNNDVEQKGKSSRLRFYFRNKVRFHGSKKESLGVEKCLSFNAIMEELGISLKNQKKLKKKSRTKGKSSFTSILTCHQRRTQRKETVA
Chain of rat Peripheral-type Benzodiazepine Receptor (PBR), Tspo (gene 24230) (P16257 whole entry, looked up): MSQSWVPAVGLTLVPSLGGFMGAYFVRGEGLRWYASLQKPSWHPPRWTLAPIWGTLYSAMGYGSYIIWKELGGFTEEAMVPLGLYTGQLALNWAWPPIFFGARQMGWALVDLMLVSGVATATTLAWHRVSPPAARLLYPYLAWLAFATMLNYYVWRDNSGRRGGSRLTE
Chain of bovine Gamma-Aminobutyric Acid Type A Receptor Agonist (GABAR Agonist), GABRA1 (gene 780973) (P08219 whole entry, looked up): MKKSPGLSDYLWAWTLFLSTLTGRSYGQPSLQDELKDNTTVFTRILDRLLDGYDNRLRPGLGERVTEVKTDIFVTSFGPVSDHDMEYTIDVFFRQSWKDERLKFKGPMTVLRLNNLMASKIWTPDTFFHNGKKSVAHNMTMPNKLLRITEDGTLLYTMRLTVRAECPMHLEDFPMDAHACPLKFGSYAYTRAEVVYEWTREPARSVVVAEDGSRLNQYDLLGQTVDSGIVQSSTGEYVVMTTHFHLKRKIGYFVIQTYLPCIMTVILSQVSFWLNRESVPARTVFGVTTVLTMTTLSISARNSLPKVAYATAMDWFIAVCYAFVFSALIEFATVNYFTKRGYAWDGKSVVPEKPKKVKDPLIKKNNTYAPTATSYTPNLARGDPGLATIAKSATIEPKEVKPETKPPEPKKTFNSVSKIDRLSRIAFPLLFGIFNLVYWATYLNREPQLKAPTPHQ
Chain of Voltage-gated inwardly rectifying potassium channel KCNH2 (Homo sapiens) (Q12809 whole entry, looked up): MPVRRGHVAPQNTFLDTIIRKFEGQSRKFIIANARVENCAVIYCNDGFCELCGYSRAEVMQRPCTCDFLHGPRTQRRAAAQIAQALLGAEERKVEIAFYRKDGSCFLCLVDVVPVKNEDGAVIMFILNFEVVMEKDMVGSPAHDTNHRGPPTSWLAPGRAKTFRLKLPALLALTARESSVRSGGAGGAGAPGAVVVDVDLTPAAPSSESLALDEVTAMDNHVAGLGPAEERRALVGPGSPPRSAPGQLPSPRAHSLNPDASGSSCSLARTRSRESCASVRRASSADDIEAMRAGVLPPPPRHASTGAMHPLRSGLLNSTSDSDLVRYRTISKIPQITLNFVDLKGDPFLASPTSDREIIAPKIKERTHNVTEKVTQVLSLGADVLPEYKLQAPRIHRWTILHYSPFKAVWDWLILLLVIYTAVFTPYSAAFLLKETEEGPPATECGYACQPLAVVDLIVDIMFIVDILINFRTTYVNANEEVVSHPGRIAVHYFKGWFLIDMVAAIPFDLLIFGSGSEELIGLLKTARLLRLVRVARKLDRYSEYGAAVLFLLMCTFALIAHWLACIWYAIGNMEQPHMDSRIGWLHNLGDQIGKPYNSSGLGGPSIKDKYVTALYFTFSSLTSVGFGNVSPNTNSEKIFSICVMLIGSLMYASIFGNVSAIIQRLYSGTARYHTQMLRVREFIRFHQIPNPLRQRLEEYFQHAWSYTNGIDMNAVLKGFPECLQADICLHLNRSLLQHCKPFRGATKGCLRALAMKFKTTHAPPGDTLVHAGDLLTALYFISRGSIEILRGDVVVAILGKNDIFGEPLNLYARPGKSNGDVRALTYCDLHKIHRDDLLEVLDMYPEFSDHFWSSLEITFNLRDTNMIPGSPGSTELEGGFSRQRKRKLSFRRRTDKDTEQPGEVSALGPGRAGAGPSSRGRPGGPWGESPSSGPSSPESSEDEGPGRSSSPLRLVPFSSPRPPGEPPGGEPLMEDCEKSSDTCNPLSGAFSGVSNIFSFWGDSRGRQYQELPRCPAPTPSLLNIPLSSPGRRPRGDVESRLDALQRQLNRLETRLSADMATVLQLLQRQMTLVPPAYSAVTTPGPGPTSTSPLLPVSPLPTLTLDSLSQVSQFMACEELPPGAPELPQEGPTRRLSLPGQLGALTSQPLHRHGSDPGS
Chain of human Peripheral-type Benzodiazepine Receptor (PBR), TSPO (gene 706) (P30536 whole entry, looked up): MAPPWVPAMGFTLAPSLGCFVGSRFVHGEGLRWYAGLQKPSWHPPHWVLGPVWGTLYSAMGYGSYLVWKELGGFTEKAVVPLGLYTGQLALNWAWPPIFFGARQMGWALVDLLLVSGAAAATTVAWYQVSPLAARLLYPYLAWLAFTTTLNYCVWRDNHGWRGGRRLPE

In the first test the target is human Peripheral-type Benzodiazepine Receptor (PBR), TSPO (gene 706) (UniProt P30536). In words: NVS_MP_hPBR: NovaScreen (NVS) Membrane Protein Assay for human Peripheral-type Benzodiazepine Receptor (PBR) (AID 2283331).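 Further: hits reduce radioligand binding relative to DMSO baseline.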 An outline of the steps:
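Radioligand displacement on human colonic cell membranes, 1 h incubation; bound radioactivity by filtration and scintillation counting. Primary screen in duplicate at 25 uM single concentration, actives followed up in concentration series; loss of binding versus DMSO.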
The term AC50 denotes the concentration giving half of the maximal activity seen. Turning to `O=C(N[C@@H](c1ccccc1)[C@@H]1CCCCN1)c1cccc(C(F)(F)F)c1Cl`, the AC50 is 17.9 µM (active).
For the compound `CCCCCCC(CCCCCCCCCCC(=O)OCC(COC(C)=O)OC(C)=O)OC(C)=O` (stereo unspecified), the call was inactive.
Take `Oc1ccc(O)cc1`: the compound was called inactive.
Take `CC(C)(O)c1ccc(CNC(=O)c2cccnc2Oc2ccc(F)cc2)cc1`: the AC50 was 8.65 µM (active).
With `CC(COCC(C)OC(=O)c1ccccc1)OC(=O)c1ccccc1` (stereo unspecified), the result was inactive.
For the compound `Cc1cc(Cc2ccc(N)c(C)c2)ccc1N`, the result was inactive.
Turning to `CCN(CC)CCOc1ccc(C(=C(Cl)c2ccccc2)c2ccccc2)cc1`, the AC50 is 0.672 µM (active) and the compound was classed as inactive.

The next test has as its target Voltage-gated inwardly rectifying potassium channel KCNH2 (Homo sapiens) (UniProt Q12809). Nature of the test: NVS_IC_hKhERGCh: NovaScreen (NVS) Ion Channel Assay for human Potassium Channel ERG (KhERGCh) (AID 2283333). An outline of the steps: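 Cell-free radioligand competition binding on hERG protein extracted from CHO cells, read by filter-based scintillation counting 0.75 h after dosing. Primary screen at 25 uM in duplicate, actives followed in concentration series. Signal loss fitted versus DMSO.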
In the case of `O=C(N[C@@H](c1ccccc1)[C@@H]1CCCCN1)c1cccc(C(F)(F)F)c1Cl`, the AC50 was 32.9 µM (active).
`Cc1cc(SC2=C(O)C[C@@](CCc3ccc(N)cc3)(C(C)C)OC2=O)c(C(C)(C)C)cc1CO`: the result was inactive.
For `CCCCCCC(CCCCCCCCCCC(=O)OCC(COC(C)=O)OC(C)=O)OC(C)=O` (stereo unspecified), the result was inactive.
`CSc1ccc(Oc2ccc(S(N)(=O)=O)cc2CN(C)C)cc1C`: the outcome was inactive.
Regarding `Cn1cnc2c1c(=O)[nH]c(=O)n2C`, the result was inactive.
With `O=C(O)c1[nH]n(-c2ccc(S(=O)(=O)O)cc2)c(=O)c1N=Nc1ccc(S(=O)(=O)O)cc1`, the outcome was inactive.
Take `CN(C)C(=O)NC1(c2ccccc2)CCN(CCC[C@]2(c3ccc(Cl)c(Cl)c3)CCCN(C(=O)c3ccccc3)C2)CC1`: the AC50 was 1.24 µM (active).
With `CN(C)CCCN1c2ccccc2Sc2ccc(Cl)cc21`, the concentration at half-maximal activity (AC50) is 10.4 µM (active).
For `COC(=O)[C@H]1[C@H]2C[C@@H]3c4[nH]c5cc(OC)ccc5c4CCN3C[C@H]2C[C@@H](OC(=O)c2cc(OC)c(OC)c(OC)c2)[C@@H]1OC`, the compound was classed as inactive.

A further test has as its target Glutamate receptor ionotropic, kainate 1 (Rattus norvegicus) (UniProt P22756). Nature of the test: NVS_IC_rKAR: NovaScreen (NVS) Ion Channel Assay for rat Kainic Acid Receptors (KAR) (AID 2283334; active means hit-call score of the fitted dose curve at least 0.9, where 1 is the maximum; inactive means score below 0.9). Summed up: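 Radioligand displacement binding using rat forebrain membranes, 1 h incubation, filter-based scintillation counting. Screened in duplicate at 25 uM, with actives retested in concentration-response up to 50 uM; fitted against DMSO.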
`CCC(C)N(C)C(=O)c1cc2ccccc2c(-c2ccccc2Cl)n1` (stereo unspecified): the outcome was inactive.
On the same count and under the same terms, then `CC(C)COC(=O)CCCCC(=O)OCC(C)C`, with “inactive”.
For the compound `O=C(Oc1ccccc1)c1cccc(C(=O)Oc2ccccc2)c1`, the compound was called inactive.
With `COC(=O)CCC(=O)OC`, the compound was called inactive.

The next test concerns the target rat Peripheral-type Benzodiazepine Receptor (PBR), Tspo (gene 24230) (UniProt P16257). In words: NVS_MP_rPBR: NovaScreen (NVS) Membrane Protein Assay for rat Peripheral-type Benzodiazepine Receptor (PBR) (AID 2283335). An outline of the steps: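 Rat kidney membranes; radioligand binding with displacement, filter-based scintillation counting, 1 h incubation. Primary screen in duplicate at 25 uM, actives followed in concentration series; loss of binding vs DMSO.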
For `O=C(N[C@@H](c1ccccc1)[C@@H]1CCCCN1)c1cccc(C(F)(F)F)c1Cl`, the AC50 was 25 µM (active).
Turning to `Cc1ccc(-c2cc(C(F)(F)F)nn2-c2ccc(S(N)(=O)=O)cc2)cc1`, the result was inactive.
Consider `Cc1cc(SC2=C(O)C[C@@](CCc3ccc(N)cc3)(C(C)C)OC2=O)c(C(C)(C)C)cc1CO`, for which the result was inactive.
For the compound `CCCCc1nc2cccnc2n1Cc1ccc(-c2ccccc2-c2nnn[nH]2)cc1`, the AC50 was 14.6 µM (active).
As for `CCc1nc(N)nc(N)c1-c1ccc(Cl)cc1`, the compound was classed as inactive.
Turning to `CC(C)(O)c1ccc(CNC(=O)c2cccnc2Oc2ccc(F)cc2)cc1`, the AC50 is 4.31 µM (active).
For the compound `CC(COCC(C)OC(=O)c1ccccc1)OC(=O)c1ccccc1` (stereo unspecified), the AC50 was 17 µM (active).
For `Cc1cc(Cc2ccc(N)c(C)c2)ccc1N`, the result was inactive.

A further test deals with Small conductance calcium-activated potassium channel protein 1 (Rattus norvegicus) (UniProt P70606). Nature of the test: NVS_IC_rKCaCh: NovaScreen (NVS) Ion Channel Assay for rat Potassium Channel, Ca2+ Act., VI (KCaCh) (AID 2283336). Summed up:
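Radioligand binding to rat forebrain membranes, cell-free, read 1 hour after dosing by filter-based scintillation counting. Compounds first run in duplicate at 25 uM, actives then in concentration series; loss of signal vs DMSO indicates displacement.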
Take `O=C1OC(c2ccc(O)cc2)(c2ccc(O)cc2)c2ccccc21`: the result was inactive.
Turning to `COc1ccc(OC(F)(F)F)cc1CN[C@H]1CCCN[C@H]1c1ccccc1`, the outcome was inactive.
Turning to `c1ccc2occc2c1`, the outcome was inactive.
With `CN(C)C(=O)NC1(c2ccccc2)CCN(CCC[C@]2(c3ccc(Cl)c(Cl)c3)CCCN(C(=O)c3ccccc3)C2)CC1`, the result was inactive.

Tested on in another test: not listed separately
Nature of the test: NVS_IC_rCaBTZCHL: NovaScreen (NVS) Ion Channel Assay for Calcium Channel, Type L, Benzothiazepine Site (CaBTZCHL) (AID 2283337). An outline of the steps: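 Scintillation counting of filter-bound radioligand gave the read-out, with reduced binding versus DMSO scored as activity. Membranes came from rat cortex and were read 1.5 h after compound addition. Chemicals were screened first in duplicate at 25 uM.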
In the case of `O=C(N[C@@H](c1ccccc1)[C@@H]1CCCCN1)c1cccc(C(F)(F)F)c1Cl`, the AC50 was 0.967 µM (active).
For `CN(C)C(=O)NC1(c2ccccc2)CCN(CC[C@@]2(c3ccc(F)c(F)c3)CN(C(=O)c3ccccc3)CCO2)CC1`, the concentration at half-maximal activity (AC50) is 2.2 µM (active).
Take `COc1ccc(OC(F)(F)F)cc1CN[C@H]1CCCN[C@H]1c1ccccc1`: the AC50 is 1.24 µM (active).
The same measure, in the same setting: the result for `NC(=Nc1ccccc1)Nc1ccccc1` reads 40.6 µM (active).
Regarding `CSc1ccc(Oc2ccc(S(N)(=O)=O)cc2CN(C)C)cc1C`, the AC50 is 10.1 µM (active).
As to `CCC(C)N(C)C(=O)c1cc2ccccc2c(-c2ccccc2Cl)n1` (stereo unspecified), the AC50 was 9.12 µM (active).
The same measure, in the same setting: then `CCc1nc(N)nc(N)c1-c1ccc(Cl)cc1`, with 8.32 µM (active).
Same read-out and setting: the result for `O=C(O)c1[nH]n(-c2ccc(S(=O)(=O)O)cc2)c(=O)c1N=Nc1ccc(S(=O)(=O)O)cc1` reads 10.4 µM (active).
Take `CN(C)C(=O)NC1(c2ccccc2)CCN(CCC[C@]2(c3ccc(Cl)c(Cl)c3)CCCN(C(=O)c3ccccc3)C2)CC1`: the AC50 is 1.24 µM (active).
Turning to `CN(C)CCCN1c2ccccc2Sc2ccc(Cl)cc21`, the AC50 is 2.52 µM (active).
For the compound `COC(=O)[C@H]1[C@H]2C[C@@H]3c4[nH]c5cc(OC)ccc5c4CCN3C[C@H]2C[C@@H](OC(=O)c2cc(OC)c(OC)c(OC)c2)[C@@H]1OC`, the AC50 was 6.93 µM (active).
In the case of `CCN(CC)CCOc1ccc(C(=C(Cl)c2ccccc2)c2ccccc2)cc1`, the AC50 was 1.02 µM (active).

A further test concerns the target bovine Gamma-Aminobutyric Acid Type A Receptor Agonist (GABAR Agonist), GABRA1 (gene 780973) (UniProt P08219). Nature of the test: NVS_LGIC_bGABAR_Agonist: NovaScreen (NVS) Ligand-Gated Ion Channel Assay for bovine Gamma-Aminobutyric Acid Type A Receptor Agonist (GABAR Agonist) (AID 2283338). Summed up:
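Radioligand binding to bovine cerebellar membranes in agonist format, read by filter-based scintillation counting after 1 h. Primary screen in duplicate at 25 uM, with actives followed in concentration series. Gain of signal versus DMSO.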
As to `Cc1c(C)c2c(c(C)c1O)CCC(C)(COc1ccc(CC3SC(=O)NC3=O)cc1)O2` (stereo unspecified), the result was inactive.
For the compound `CSc1ccc(Oc2ccc(S(N)(=O)=O)cc2CN(C)C)cc1C`, the AC50 is 38.8 µM (active).
Still for that read-out and setting: then `CCc1nc(N)nc(N)c1-c1ccc(Cl)cc1`, with 8.29 µM (active).
For the compound `N[C@@H](Cc1c[nH]c2ccccc12)C(=O)O`, the outcome was inactive.
On to `CN(C)CCCN1c2ccccc2Sc2ccc(Cl)cc21`, for which the compound was classed as inactive.
The same measure, in the same setting: the result for `CC(C)(C)c1ccccc1` reads “inactive”.

The values are drawn from PubChem BioAssay (EPA / NIEHS).
